Assay results taken from PubChem BioAssay (NCI).
About 79,000 compounds went through this panel and 15% of them were active in at least one assay; those are over-represented in the sample as a whole. Values without a mark were called inactive. Calls of active or inactive are those of the source. Rule as the data show it: active = growth inhibition above about 70%; inactive = the rest.

Experiments:
[1] = NCI Yeast Anticancer Drug Screen. Data for the rad50 strain (AID 155);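 also: 0% = growth of vehicle-only cultures of the same strain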; conditions: S. cerevisiae rad50 strain growth inhibition; at 50.0 µM; hits give high values
Summary of the method: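 Growth of the mutant yeast was measured after compound exposure and referenced to vehicle-treated cultures.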

[2] = NCI Yeast Anticancer Drug Screen. Data for the mec2-1 strain (AID 157); conditions: S. cerevisiae mec2-1 strain, at 50.0 µM, hits give high values
Summary of the method: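 Vehicle-treated cultures served as reference for growth inhibition of compound-exposed mec2-1 yeast.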

[3] = NCI Yeast Anticancer Drug Screen. Data for the sgs1 mgt1 strain (AID 161);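 also: 0% = growth of cultures given vehicle only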; conditions: S. cerevisiae sgs1 mgt1 strain, at 50.0 µM, hits give high values
Summary of the method: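 Test agents were incubated with a DNA-repair-mutant yeast strain. Growth was then read and compared against vehicle-treated controls.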

[4] = NCI Yeast Anticancer Drug Screen. Data for the cln2 rad14 strain (AID 165);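 also: 0% = growth equal to vehicle treated cultures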; conditions: S. cerevisiae cln2 rad14 strain, at 50.0 µM, hits give high values
Summary of the method: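 Each compound was tested on cln2 rad14 yeast. Inhibition of growth was calculated against vehicle-exposed controls.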

[5] = NCI Yeast Anticancer Drug Screen. Data for the bub3 strain (AID 167); conditions: S. cerevisiae bub3 mutant strain, at 50.0 µM, hits give high values
Summary of the method: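 Whole-cell yeast assay. The mutant strain was incubated with compounds, and growth inhibition was determined by comparison with vehicle-treated cells.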

[6] = NCI Yeast Anticancer Drug Screen. Data for the mlh1 rad18 strain (AID 175); conditions: S. cerevisiae mlh1 rad18 strain growth inhibition; at 50.0 µM; hits give high values
Summary of the method: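 Vehicle-treated cultures served as the reference for growth inhibition in a yeast strain carrying DNA damage repair alterations exposed to each compound.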

Compound | growth inhibition [1] | growth inhibition [2] [%] | growth inhibition [3] | growth inhibition [4] | growth inhibition [5] | growth inhibition [6]
Cc1cccc(C)c1N=Nc1ccc(O)c(CN(C)C)c1 | -6.2% | -14.7 | -12.1% | -3.6% | 22.6% | -8.85%
N#C/C(c1nc2ccccc2[nH]1)=c1\s/c(=C(/N)O)c(=N)n1-c1ccccc1 | -31.6% | -26 | -32.4% | -30.1% | -34.1% | -47.6%
C/C=C/C=C/C(=O)CCC1(C)OC(=O)C(C)=C1O (stereo unspecified) | -0.9% | 0.45 | 2.4% | -4.35% | -3.45% | 6.25%
CC1(CO)CSC(Nc2ccc(F)cc2)=N1 (stereo unspecified) | -7.4% | -11.1 | 14.8% | 14.8% | 2.4% | 3.35%
C#CN1C(=O)c2c(c(-c3ccccc3)c(-c3ccc(Oc4ccc(-c5c(-c6ccccc6)c6c(c(-c7ccccc7)c5-c5ccccc5)C(=O)N(C#C)C6=O)cc4)cc3)c(-c3ccccc3)c2-c2ccccc2)C1=O | 7.25% | 10.1 | 1.9% | 10.3% | 1.4% | 15.2%
CCOC(=O)C1C(=O)C(=O)N(C)C1c1ccccc1 (stereo unspecified) | -2.6% | 16.3 | 8.1% | -49.9% | 2.7% | 8.55%
COC(=O)/C(C#N)=C\n1c(=S)[nH]c2ccccc21 | -14.2% | 2.55 | -16.4% | 17.4% | -4.9% | -8.35%
O=C(OCCCl)C1OC(n2cc(F)c(=O)[nH]c2=O)CC1O (stereo unspecified) | 23.4% | 3.35 | 2.5% | 8.7% | 2.55% | -3.1%
CCCCS(=N)(=O)CC[C@H](N)C(=O)O (stereo partly specified) | 2.3% | -22.6 | -25.1% | -1.4% | -47% | -9.85%
COC(=O)CC1(C(=O)OC)Nc2ccc(Cl)cc2C(=O)O1 (stereo unspecified) | -2.55% | 1.85 | 12.5% | -19.6% | -9.5% | -11.8%
CC(=O)OCC1OC(n2c(C)c(N=Nc3ccc(Cl)cc3)c(C)c(C#N)c2=S)C(OC(C)=O)C(OC(C)=O)C1OC(C)=O (stereo unspecified) | 4.65% | -0.75 | 25.1% | 11.9% | 7.55% | 18.8%
CN(C)C(CO)(CO)CO | 15.3% | -7.5 | 3% | -0.75% | 3.3% | 2.3%
O=C(O)CCCCCNC(=O)c1ccccc1 | 18.3% | 14.8 | 16.2% | 6.4% | -8.2% | 22.2%
CC1(C)C2CCC(OC(=O)c3ccc([N+](=O)[O-])cc3)C1C2 (stereo unspecified) | 7.25% | -5.15 | 3.5% | -8.1% | 9.95% | -20.8%
COc1ccc(-c2cc(-c3ccccc3)nc(-c3cccc([N+](=O)[O-])c3)c2)cc1 | -1.6% | -4.4 | 11.4% | -3.75% | 21.2% | 18.4%
ON(C(=S)Nc1ccccc1)c1ccccc1 | 20.9% | 12.8 | 21.1% | -13.7% | 8.3% | 15.9%
Cc1c(F)c(F)c(-c2c(F)c(F)c(C)c(F)c2F)c(F)c1F | 5% | -35.2 | -17.3% | 8.3% | -16.2% | 0.1%
Oc1ccccc1C=NCCN(CCN=Cc1ccccc1O)c1ccccc1 | 21.1% | 7.1 | 26.1% | 12.8% | 8.9% | 32.5%
CC[N+](CC)(CCO)CCCCCCCCCC[N+](CC)(CC)CCO | 29.6% | -4.15 | 10.6% | -15.3% | -1.15% | 9.2%
COC(=O)/C=C(/C)c1ccccc1 | 1.7% | 2.3 | 0.9% | 5.65% | 1.45% | -3.5%
CC(=O)Nc1cc(OC(C)=O)nc2c1CCC2 | 14.2% | -0.05 | -5.5% | 7.95% | -1.05% | 11.6%

Compound | growth inhibition [1] | growth inhibition [2] [%] | growth inhibition [3] | growth inhibition [4] | growth inhibition [5] | growth inhibition [6]
CC(C)SC(=O)C[Si](C)(C)C | -5.8% | 6.95 | -2.9% | -16.1% | 26.7% | -1.65%
Clc1ccccc1/C=C(/c1ccccc1)c1ccccn1 | 37.5% | 12.3 | 23.3% | -8.85% | 29.9% | 15.8%
C=CCNC(=S)Nc1cccc(OC(=O)NC2CCCCC2)c1 | -0.15% | 2.05 | 3.75% | -19.6% | 14.3% | -4.7%
CC(=O)c1ccc(OC(=O)Nc2ccc(Cl)cc2)cc1 | 4.8% | 10.1 | 23.9% | -2.3% | 29.6% | 12.9%
COC(=O)C12OCC34C(CC5C(C)=C(O)C(=O)CC5(C)C3C(O)C1O)OC(=O)C(OC(C)=O)C24 (stereo unspecified) | 81.5% (active) | 69.5 | 80.5% (active) | 79.3% (active) | 79% (active) | 84.2% (active)
CCOC(=O)CN1CC(C2=C(O)CN(CC(=O)OCC)C2=O)=CC1=O | 0.75% | 9.7 | -12.6% | 29.1% | 9.55% | -27%
NC(=O)N/N=C1/CCC(O)CC1CC(=O)O (stereo unspecified) | -7.85% | -4.75 | -7.05% | 12.7% | -57.9% | -2.95%
O=c1[nH]c(C(Cl)(Cl)Cl)nc2ccc(Cl)cc12 | -0.3% | 8.6 | -1.95% | 11.8% | -10.1% | -12.1%
CCNC(=O)NCc1cccc2ccccc12 | -0.05% | -8.15 | -7.15% | -74.2% | 5.15% | -1.6%
Cc1nc2c(N3CCOCC3)ncnc2o1 | 5.15% | -1.05 | -5.5% | -27.4% | -15.3% | 7.75%
COc1cc(OC)c2cc(C(=O)c3cccc4ccccc34)c(=O)oc2c1 | 1.35% | -22.8 | 9.65% | 16.9% | 19.4% | 13.4%
O=c1[nH]c(=O)n(C2CC(O)C(CO)O2)cc1OC/C=C/Cc1ccccc1 (stereo unspecified) | -22.1% | -12.8 | 0.95% | 7.75% | -10.4% | -20.7%
CC(O)CC(C)CO (stereo unspecified) | 23.1% | -20.3 | -9.5% | -55.5% | 15.2% | 18%
COc1ccc(CSC(=S)Nc2ccc(C)c(Cl)c2)cc1 | 26% | 18.2 | 18.6% | 10.1% | -3.35% | 17.2%
O=C1C2=Cc3ccccc3OC2(O)Oc2cc(O)ccc21 (stereo unspecified) | 10.5% | 11.2 | 0.05% | -4.1% | -2.15% | -36.6%
O=[N+]([O-])c1ccc(C[Se]c2ncnc3c2ncn3C2OC(CO)C(O)C2O)cc1 (stereo unspecified) | -15.1% | -7 | 13.6% | -32.2% | 0.6% | -8.35%
COc1ccccc1C(OC)c1ccccc1C(=O)O (stereo unspecified) | -10.9% | -17.1 | -1.4% | -12.5% | -4.7% | -16.1%
C=CCN1C(=O)C(c2ccccc2)(c2ccccc2)NC1=S | 1.7% | -32.9 | -32.1% | -20.1% | -30.6% | -41.1%
CCCCCC(/C=C/[C@@H]1[C@H]2CC(=O)O[C@H]2C[C@H]1N1CCOCC1)OC1CCCO1 (stereo partly specified) | 0.2% | -6.3 | 11.8% | -35.1% | -29.6% | 11.8%
Cc1c(N=Nc2cccc(Cl)c2)c(-c2ccccc2)nn1C(N)=S | 80.3% (active) | 45 | 96.8% (active) | 12.4% | 91.5% (active) | 92.5% (active)
